Pf growth 48h: inhibits P. falciparum growth in the first generation, 48 h | AID 504832 | 310,000 compounds, 5.9% hits | P. falciparum luciferase growth in erythrocytes, 48 h | Potency, µM (titrated, usually from 28.7 µM), for inactives: top-dose activity change, negative = inhibition, usual class: inhibitors; note: potency is the fitted concentration of half-maximal effect; % is set by controls: 0 for no effect and ±100 for the full control effect
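Erythrocytes infected with P. falciparum carrying an integrated firefly luciferase reporter (2% hematocrit, 0.1% parasitemia final) were exposed to compounds in RPMI 1640 with 0.5% Albumax at 37 C, 5% CO2. Growth inhibition was scored as reduced luminescence.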
Shiga toxin inh: blocks Shiga toxin action in Vero cells; inhibition, % at 38.7 µM; 290,000 compounds, 9.2% hits; AID 2315; Vero cells, Shiga toxin protein synthesis inhibition reporter; in the data active = inhibition mostly above about 28%, no sharp cut-off; inactive = mostly below about 43%; note: 0% is about no effect
Pf growth 96h: P. falciparum growth inhibition at 96 hour, primary screen for plastid delayed-death inhibitors. P. falciparum luciferase reporter growth, 96 h. Potency, µM (doses to about 28.7 µM), inactives show at the top dose activity change, negative = inhibition, hits mostly inhibitors. 320,000 compounds, 6.9% hits; note: potency is the fitted concentration of half-maximal effect; % is set by controls: 0 for no effect and ±100 for the full control effect
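Infected RBCs, 2% Hct / 0.05% parasitemia final; luciferase-reporter P. falciparum; cpd 96 h, 37 C, 5% CO2; luciferase detection reagent; luminescence.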
CHX counter: affects cycloheximide protein synthesis inhibition readout, counter-screen; cell reporter, cycloheximide protein synthesis inhibition counterscreen; max response, %; 300,000 compounds, 12% hits; in the data active = max response mostly above about 13%, no sharp cut-off; inactive = mostly below about 14%; note: read at 38.3 µM for the half of the compounds with a filed dose; 0% is about no effect
Numbers without * were called inactive; i = inactive; ? = inconclusive; . = no result shown; [ ] = another dose, or the depositor's remark. A selection: hits, their analogues and other compounds. The true share with any hit is near 21%. Unless noted, calls come from the whole dose curve; as a rule, active = well fitted inhibition curve with a large enough effect; inconclusive = small, poorly fitted or top-dose-only effect, or another doubt; inactive = no such curve, though single readings can be large or run the other way.

SMILES	Pf growth 48h	Shiga toxin inh	Pf growth 96h	CHX counter
COc1cccc(NC(=O)CNS(=O)(=O)c2ccc(Cl)cc2)c1	-11%	3	-18%	-1
COc1ccc2c(c1)CCc1c-2n[nH]c1C(=O)NCCC(C)C	93%	88*	2%	43*
CCc1ccc(OCC(=O)Nc2ncc3c(n2)CC(C)(C)CC3=O)cc1	8%	-17	3.3µM*	-6
CCOc1cc(C(=O)OCC(=O)c2cc(C)n(CC3CCCO3)c2C)ccc1OCC(=O)N1CCOCC1 (stereo not drawn)	18%	53*	0%	32*
CCCCN1C(=O)/C(=C2\SC(N3CCOCC3)=NC2=O)c2ccccc21	12%	99*	67%	28*
CC(=O)NS(=O)(=O)c1ccc2sc(C)nc2c1	86%	0	15%	-3
CN(C(=O)c1ccc(S(=O)(=O)N2CCCC2)cc1)C1CCS(=O)(=O)C1 (stereo not drawn)	4%	.	5%	.
COc1ccc(-c2cc3nc4ccccc4n3c(N)c2C#N)cc1	20%	56*	19%	29*
Cc1ccnc(NC(=O)C2CCN(S(=O)(=O)c3ccc4c(c3)CC(C)N4C(=O)C3CCC3)CC2)c1 (stereo not drawn)	10µM*	11	?	13
CS(=O)(=O)N(CC(=O)Nc1cccnc1)c1ccc2c(c1)OCO2	18%	7	.	-3
CNC(=O)Nc1ccc(C2SCCS2)cc1	53%	27	43%	17*
CCOc1ccc(CN(C(=O)c2cc3ccccc3oc2=O)C2CCS(=O)(=O)C2)cc1 (stereo not drawn)	-1%	111*	13%	68*
CCn1c(COc2ccc(C)cc2)nc2ccccc21	72%	79*	45%	44*
CSc1cccc(NC(=O)CCNS(=O)(=O)c2ccc3[nH]c(=O)oc3c2)c1	14%	9	?	2
CSCC[C@H](NC(=O)[C@@H](NC(=O)[C@H](CCC(=O)O)NC(=O)[C@H](CCSC)NC(=O)[C@H](CC(N)=O)NC(=O)[C@H](CCC(=O)O)NC(=O)[C@H](CC(N)=O)NC(=O)[C@H](CO)NC(=O)[C@H](C)N)[C@@H](C)O)C(=O)O	.	37	.	7
CNc1oc(-c2ccc(Cl)cc2)nc1P(=O)(c1ccccc1)c1ccccc1	?	28	15µM*	8
O=C(O)CCC(=O)NNC(=O)CCC(=O)Nc1ccccc1	75%	12	2%	1
Cc1ccc(C(=O)/C=C/Nc2ccc3c(c2)OCO3)cc1	203%	164*	?	61*
COc1ccc(NC(=O)CNS(=O)(=O)c2ccc(Cl)cc2)cc1	36%	23	-20%	16*
Cn1c(C(=O)c2ccncc2)cc2ccccc21	13µM*	13	?	9
CC(=O)Nc1ccc(N/C=C/C(=O)c2ccc(Cl)cc2)cc1	36%	27	39%	12
O=C(C1CCN(S(=O)(=O)c2ccccc2)CC1)N(CCc1ccccc1)Cc1ccco1	13µM*	14	29%	0
COCCN(C(=O)C1CC(=O)N(Cc2ccc(C)cc2)C1)c1c(N)n(CC(C)C)c(=O)[nH]c1=O (stereo not drawn)	?	.	-10%	.
CCOC(=O)Cc1c(C)nc2c(-c3ccccc3OC)c(C)nn2c1C	?	10	?	-2
Cc1nnc(SC(C)C(=O)Nc2ccc3ccccc3c2)n1C (stereo not drawn)	-18%	.	-6%	.
SMILES	Pf growth 48h	Shiga toxin inh	Pf growth 96h	CHX counter
Cc1nc2ccccn2c1-c1ccnc(SCc2ccc(Cl)cc2)n1	5.9µM*	-5	1.9µM*	1
COc1ccc(CNCc2ccc3c(c2)OCO3)cc1Br	.	15	52%	10
CCc1nn2cc(C(=O)c3ccccc3O)cnc2c1-c1ccc(F)cc1	?	-18	?	-2
CCN(CC)P1(=O)OC(c2cc(OC)c(OC)c(OC)c2)=Nc2c1c(C)nn2-c1ccccc1 (stereo not drawn)	10µM*	14	.	-3
Oc1ccccc1/C=C/c1noc(-c2ccccc2O)n1	-42%	70*	?	33*
Cc1cc(-c2cc(N)n(-c3ccccc3)n2)c(C)n1C1CCCC1	?	40*	34%	36*
CCOC(=O)CSc1nnc(CNC(=O)c2ccc(OC)cc2OC)n1-c1ccc(OC)cc1	-5%	-10	20%	5
CC(CC(=O)N(C)C1CCCCC1)S(=O)(=O)c1ccc2c(c1)NC(=O)CO2 (stereo not drawn)	13%	11	7.4µM*	9
COc1ccc2nc(NCCNC(=S)NCCCN3CCOCC3)c(C#N)cc2c1	?	3	-33%[5.75 µM]	-1
CCOc1ccc(S(=O)(=O)N(C)c2ccc(OCC(=O)NCCc3ccc(OC)cc3)cc2)cc1	93%	0	3.3µM*	6
CC(C)c1ccc(NC(=O)c2cc(S(=O)(=O)NCC3COc4ccccc4O3)ccc2F)cc1 (stereo not drawn)	?	-13	2.9µM*	-2
COc1ccc(C=O)cc1OC(=O)N1CCOCC1	18%	15	?	-2
COc1ccccc1C(CCNCc1ccccc1)c1ccc(OC(C)C)cc1 (stereo not drawn)	?	-11	?	-7
CCn1cc(C(=O)O)c(=O)c2cc(Br)ccc21	2.6µM*	-2	.	-2
Cc1cc(-c2nnc(SCC(=O)Nc3ccc(F)cc3F)n2N)n[nH]1	48%	-2	-1%	5
CCOC(=O)C1CCN(C(=O)CC(C)S(=O)(=O)c2ccc3c(c2)NC(=O)CO3)CC1 (stereo not drawn)	-8%	5	?	0
O=C(CCNC(=O)c1ccc(Br)cc1)Nc1cccc(S(=O)(=O)N2CCCC2)c1	-1%	.	?	.
CCOC(=O)C1(Cc2ccc(Cl)cc2)CCN(C(=O)c2cnc(C)cn2)CC1	-14%	14	-2%	0
Cc1cccc(NC(=O)CCc2ccc(C)o2)c1	16%	46	?	18*
C=CCNc1nc2c3ccccc3n(C(C)=O)c2s1	?	129*	?	24
Cc1csc(NC(=O)CCC(=O)N(CC(=O)NC2CCCCC2)c2ccccc2)n1	-26%	2	48%	-3
Cc1ccc(S(=O)(=O)NCC(=O)OCC(=O)NCCc2ccccc2)cc1	35%	.	7%	.
NS(=O)(=O)c1ccc(NC(=O)CSc2nnc(-c3cnccn3)n2-c2ccccc2)cc1	4%	-6	-27%	-3
COc1ccccc1CNC(=O)COC(=O)C1CCN(c2ccc(C(F)(F)F)cn2)CC1	11%	.	44%	.
CCCCN(C)C(=O)Cn1c(=O)oc2cc(S(=O)(=O)N3CC(C)CC(C)C3)ccc21 (stereo not drawn)	?	-11	13µM*	1
SMILES	Pf growth 48h	Shiga toxin inh	Pf growth 96h	CHX counter
O=C(COC(=O)c1c(Cl)ccc(Cl)c1Cl)NC(=O)NCc1ccccc1	2%	15	18%	5
COc1ccccc1NS(=O)(=O)c1cc([N+](=O)[O-])ccc1N/N=C/c1sc(N2CCOCC2)nc1-c1ccccc1	3.3µM*	14	?	-2
Cn1nnc2cc(NC(=O)NCc3ccc4c(c3)OCO4)ccc21	12%	14	-1%	9
Cc1ccc(S(=O)(=O)Nc2cccc(C(=O)NCC3CCCO3)c2)cc1F (stereo not drawn)	-7%	.	-2%	.
CCn1c(C)c(C(C)=O)c(N2CCCCC2)nc1=S	0%	-7	12µM*	2
O=[N+]([O-])c1ccc(N2CCCC(C(F)(F)F)C2)c2ccncc12 (stereo not drawn)	13µM*	28	?	-4
Cc1cc(C)cc(NC(=O)CCc2ccc(C)o2)c1	13%	23	57%	22
COc1ccc(N2C(=O)c3ccccc3NC23CCC(C)CC3)cc1 (stereo not drawn)	108%	54	.	32*
CN1CCN(C2=Nc3cc(F)ccc3Cc3ccccc32)CC1	-28%	-14	-24%	2
